Experimental data published in the supplement of paper PMC11732987, “Enantioselective OTUD7B fragment discovery through chemoproteomics screening and high-throughput optimisation” (Communications Chemistry, 2025).

Key:
Assay in all cases: log2 ratio of Biotin-Ahx-Ub-VS probe labelling (fragment/DMSO); higher = less target engagement (more negative = stronger competition), active = hit call of the paper (q ≤ 0.05, log2 ratio ≤ -1)
Conditions in all cases: compound concentration: 200 uM; treatment time: 3 h
USP9X = USP9X (UniProt Q93008)
Outline: (§1)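 Labelled DUBs from HEK293T lysate were NeutrAvidin-enriched, digested with LysC and trypsin, and run by diaPASEF LC-MS/MS. Before that, each 495 µg sample in Tris/CHAPS/IGEPAL buffer with protease inhibitors was treated in triplicate with fragment at 200 µM or vehicle for 3 h, then with Biotin-Ahx-Ub-VS at 0.5 µM final for 1 h. Values are average log2 ratios of fragment over vehicle by unpaired t-test, based on global-median-normalised Spectronaut label-free quantities from proteins with ≥2 unique peptides.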

UniProt O00487 = biological target: UniProt O00487
Outline: as §1

UniProt O00507 = biological target: UniProt O00507
Outline: as §1

UniProt P51784 = biological target: UniProt P51784
Outline: as §1

UniProt Q5T2D3 = biological target: T1, UniProt Q5T2D3
T1 sequence (whole entry): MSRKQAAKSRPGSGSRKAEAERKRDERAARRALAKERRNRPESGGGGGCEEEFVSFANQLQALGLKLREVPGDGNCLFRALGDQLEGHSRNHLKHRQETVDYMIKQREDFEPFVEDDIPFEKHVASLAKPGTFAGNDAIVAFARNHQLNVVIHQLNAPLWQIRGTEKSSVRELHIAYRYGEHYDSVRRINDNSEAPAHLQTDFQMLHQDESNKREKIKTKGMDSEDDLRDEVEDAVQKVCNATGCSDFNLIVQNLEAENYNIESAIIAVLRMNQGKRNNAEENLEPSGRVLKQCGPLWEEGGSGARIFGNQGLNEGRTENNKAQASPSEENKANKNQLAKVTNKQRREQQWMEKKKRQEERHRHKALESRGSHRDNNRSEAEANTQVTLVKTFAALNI
Outline: as §1

UniProt Q8TE49 = biological target: T2, UniProt Q8TE49
T2 sequence (whole entry): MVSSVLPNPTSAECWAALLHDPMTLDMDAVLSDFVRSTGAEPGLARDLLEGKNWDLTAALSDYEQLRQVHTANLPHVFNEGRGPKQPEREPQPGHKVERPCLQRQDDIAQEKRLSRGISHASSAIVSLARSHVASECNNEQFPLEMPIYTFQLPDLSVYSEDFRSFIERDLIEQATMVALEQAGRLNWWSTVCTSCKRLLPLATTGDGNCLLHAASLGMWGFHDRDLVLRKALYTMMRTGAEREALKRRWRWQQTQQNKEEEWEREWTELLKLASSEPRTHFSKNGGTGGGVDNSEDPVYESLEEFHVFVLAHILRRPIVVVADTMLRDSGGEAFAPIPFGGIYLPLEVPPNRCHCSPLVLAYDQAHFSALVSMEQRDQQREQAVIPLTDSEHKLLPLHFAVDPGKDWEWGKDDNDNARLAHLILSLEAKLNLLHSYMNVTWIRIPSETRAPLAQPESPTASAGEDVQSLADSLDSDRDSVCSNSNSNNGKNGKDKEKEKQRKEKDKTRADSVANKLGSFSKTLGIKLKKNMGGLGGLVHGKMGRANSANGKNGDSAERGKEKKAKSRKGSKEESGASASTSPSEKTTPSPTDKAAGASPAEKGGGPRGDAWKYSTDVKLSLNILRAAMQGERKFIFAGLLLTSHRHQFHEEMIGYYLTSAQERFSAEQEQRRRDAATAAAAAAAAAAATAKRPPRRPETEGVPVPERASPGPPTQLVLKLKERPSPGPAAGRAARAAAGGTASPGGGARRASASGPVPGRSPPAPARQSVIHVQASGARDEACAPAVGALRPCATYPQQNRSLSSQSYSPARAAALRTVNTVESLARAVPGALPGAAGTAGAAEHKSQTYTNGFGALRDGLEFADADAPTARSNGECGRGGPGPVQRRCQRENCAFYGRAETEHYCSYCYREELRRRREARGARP
Outline: as §1

UniProt Q9P2H5 = biological target: T3, UniProt Q9P2H5
T3 sequence (whole entry): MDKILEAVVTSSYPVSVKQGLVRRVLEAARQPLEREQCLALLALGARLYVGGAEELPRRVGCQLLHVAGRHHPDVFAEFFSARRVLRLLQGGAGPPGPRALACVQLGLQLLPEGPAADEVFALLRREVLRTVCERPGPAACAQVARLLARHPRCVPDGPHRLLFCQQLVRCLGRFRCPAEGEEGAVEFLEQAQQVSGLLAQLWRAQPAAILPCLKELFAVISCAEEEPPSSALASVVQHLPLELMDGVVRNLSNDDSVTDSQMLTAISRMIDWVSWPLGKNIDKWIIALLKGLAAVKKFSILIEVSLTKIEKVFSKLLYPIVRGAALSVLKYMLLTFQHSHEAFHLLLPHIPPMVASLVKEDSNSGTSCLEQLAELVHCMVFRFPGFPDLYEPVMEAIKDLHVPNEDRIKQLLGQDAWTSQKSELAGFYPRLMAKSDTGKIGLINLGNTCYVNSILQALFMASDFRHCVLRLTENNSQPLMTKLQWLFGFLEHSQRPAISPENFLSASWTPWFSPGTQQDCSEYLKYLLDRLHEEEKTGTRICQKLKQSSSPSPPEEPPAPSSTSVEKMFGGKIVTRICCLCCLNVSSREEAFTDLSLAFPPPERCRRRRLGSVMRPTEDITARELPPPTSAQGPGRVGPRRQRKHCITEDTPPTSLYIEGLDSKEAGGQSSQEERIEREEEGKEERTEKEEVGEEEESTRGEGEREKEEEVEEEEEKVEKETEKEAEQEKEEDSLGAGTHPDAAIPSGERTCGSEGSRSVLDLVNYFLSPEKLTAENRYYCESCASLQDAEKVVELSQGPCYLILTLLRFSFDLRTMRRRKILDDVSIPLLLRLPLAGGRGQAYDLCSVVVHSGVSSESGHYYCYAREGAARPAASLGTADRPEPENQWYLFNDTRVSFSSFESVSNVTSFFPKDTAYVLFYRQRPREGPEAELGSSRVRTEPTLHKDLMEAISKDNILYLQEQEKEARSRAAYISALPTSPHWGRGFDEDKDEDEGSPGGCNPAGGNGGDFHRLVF
Outline: as §1

UniProt Q9UGI0 = biological target: T4, UniProt Q9UGI0
T4 sequence (whole entry): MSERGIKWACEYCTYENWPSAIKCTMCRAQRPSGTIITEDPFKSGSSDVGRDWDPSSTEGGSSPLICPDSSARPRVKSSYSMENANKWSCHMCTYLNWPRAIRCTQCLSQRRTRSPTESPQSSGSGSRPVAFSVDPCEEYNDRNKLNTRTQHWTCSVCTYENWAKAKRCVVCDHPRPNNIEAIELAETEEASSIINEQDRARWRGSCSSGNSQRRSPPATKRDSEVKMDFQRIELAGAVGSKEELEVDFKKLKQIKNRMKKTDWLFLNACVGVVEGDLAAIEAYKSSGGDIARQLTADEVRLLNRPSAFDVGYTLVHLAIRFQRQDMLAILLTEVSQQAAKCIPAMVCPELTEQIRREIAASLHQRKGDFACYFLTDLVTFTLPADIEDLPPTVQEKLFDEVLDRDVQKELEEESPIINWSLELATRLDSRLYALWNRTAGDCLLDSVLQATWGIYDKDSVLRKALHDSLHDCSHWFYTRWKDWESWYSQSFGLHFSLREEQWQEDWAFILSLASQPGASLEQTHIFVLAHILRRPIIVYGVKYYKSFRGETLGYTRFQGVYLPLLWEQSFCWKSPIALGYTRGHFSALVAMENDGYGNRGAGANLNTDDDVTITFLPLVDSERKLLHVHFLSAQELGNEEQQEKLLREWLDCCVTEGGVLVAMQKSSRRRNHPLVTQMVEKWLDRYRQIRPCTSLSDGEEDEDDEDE
Outline: as §1

YOD1 = biological target: T5, YOD1 (UniProt Q5VVQ6)
T5 sequence (whole entry): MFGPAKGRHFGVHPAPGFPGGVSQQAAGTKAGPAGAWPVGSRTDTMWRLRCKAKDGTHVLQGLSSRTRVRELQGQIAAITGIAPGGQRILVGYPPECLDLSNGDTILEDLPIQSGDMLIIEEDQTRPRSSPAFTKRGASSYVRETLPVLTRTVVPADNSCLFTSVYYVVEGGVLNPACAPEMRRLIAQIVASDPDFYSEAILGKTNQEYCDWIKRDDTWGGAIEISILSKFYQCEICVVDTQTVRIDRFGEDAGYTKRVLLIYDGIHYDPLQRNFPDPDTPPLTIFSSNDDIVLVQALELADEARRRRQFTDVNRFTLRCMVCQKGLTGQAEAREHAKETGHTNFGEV
Outline: as §1

Measured: log2 ratio of Biotin-Ahx-Ub-VS probe labelling

USP9X, sequence (Q93008 whole entry, the tested form may be a part): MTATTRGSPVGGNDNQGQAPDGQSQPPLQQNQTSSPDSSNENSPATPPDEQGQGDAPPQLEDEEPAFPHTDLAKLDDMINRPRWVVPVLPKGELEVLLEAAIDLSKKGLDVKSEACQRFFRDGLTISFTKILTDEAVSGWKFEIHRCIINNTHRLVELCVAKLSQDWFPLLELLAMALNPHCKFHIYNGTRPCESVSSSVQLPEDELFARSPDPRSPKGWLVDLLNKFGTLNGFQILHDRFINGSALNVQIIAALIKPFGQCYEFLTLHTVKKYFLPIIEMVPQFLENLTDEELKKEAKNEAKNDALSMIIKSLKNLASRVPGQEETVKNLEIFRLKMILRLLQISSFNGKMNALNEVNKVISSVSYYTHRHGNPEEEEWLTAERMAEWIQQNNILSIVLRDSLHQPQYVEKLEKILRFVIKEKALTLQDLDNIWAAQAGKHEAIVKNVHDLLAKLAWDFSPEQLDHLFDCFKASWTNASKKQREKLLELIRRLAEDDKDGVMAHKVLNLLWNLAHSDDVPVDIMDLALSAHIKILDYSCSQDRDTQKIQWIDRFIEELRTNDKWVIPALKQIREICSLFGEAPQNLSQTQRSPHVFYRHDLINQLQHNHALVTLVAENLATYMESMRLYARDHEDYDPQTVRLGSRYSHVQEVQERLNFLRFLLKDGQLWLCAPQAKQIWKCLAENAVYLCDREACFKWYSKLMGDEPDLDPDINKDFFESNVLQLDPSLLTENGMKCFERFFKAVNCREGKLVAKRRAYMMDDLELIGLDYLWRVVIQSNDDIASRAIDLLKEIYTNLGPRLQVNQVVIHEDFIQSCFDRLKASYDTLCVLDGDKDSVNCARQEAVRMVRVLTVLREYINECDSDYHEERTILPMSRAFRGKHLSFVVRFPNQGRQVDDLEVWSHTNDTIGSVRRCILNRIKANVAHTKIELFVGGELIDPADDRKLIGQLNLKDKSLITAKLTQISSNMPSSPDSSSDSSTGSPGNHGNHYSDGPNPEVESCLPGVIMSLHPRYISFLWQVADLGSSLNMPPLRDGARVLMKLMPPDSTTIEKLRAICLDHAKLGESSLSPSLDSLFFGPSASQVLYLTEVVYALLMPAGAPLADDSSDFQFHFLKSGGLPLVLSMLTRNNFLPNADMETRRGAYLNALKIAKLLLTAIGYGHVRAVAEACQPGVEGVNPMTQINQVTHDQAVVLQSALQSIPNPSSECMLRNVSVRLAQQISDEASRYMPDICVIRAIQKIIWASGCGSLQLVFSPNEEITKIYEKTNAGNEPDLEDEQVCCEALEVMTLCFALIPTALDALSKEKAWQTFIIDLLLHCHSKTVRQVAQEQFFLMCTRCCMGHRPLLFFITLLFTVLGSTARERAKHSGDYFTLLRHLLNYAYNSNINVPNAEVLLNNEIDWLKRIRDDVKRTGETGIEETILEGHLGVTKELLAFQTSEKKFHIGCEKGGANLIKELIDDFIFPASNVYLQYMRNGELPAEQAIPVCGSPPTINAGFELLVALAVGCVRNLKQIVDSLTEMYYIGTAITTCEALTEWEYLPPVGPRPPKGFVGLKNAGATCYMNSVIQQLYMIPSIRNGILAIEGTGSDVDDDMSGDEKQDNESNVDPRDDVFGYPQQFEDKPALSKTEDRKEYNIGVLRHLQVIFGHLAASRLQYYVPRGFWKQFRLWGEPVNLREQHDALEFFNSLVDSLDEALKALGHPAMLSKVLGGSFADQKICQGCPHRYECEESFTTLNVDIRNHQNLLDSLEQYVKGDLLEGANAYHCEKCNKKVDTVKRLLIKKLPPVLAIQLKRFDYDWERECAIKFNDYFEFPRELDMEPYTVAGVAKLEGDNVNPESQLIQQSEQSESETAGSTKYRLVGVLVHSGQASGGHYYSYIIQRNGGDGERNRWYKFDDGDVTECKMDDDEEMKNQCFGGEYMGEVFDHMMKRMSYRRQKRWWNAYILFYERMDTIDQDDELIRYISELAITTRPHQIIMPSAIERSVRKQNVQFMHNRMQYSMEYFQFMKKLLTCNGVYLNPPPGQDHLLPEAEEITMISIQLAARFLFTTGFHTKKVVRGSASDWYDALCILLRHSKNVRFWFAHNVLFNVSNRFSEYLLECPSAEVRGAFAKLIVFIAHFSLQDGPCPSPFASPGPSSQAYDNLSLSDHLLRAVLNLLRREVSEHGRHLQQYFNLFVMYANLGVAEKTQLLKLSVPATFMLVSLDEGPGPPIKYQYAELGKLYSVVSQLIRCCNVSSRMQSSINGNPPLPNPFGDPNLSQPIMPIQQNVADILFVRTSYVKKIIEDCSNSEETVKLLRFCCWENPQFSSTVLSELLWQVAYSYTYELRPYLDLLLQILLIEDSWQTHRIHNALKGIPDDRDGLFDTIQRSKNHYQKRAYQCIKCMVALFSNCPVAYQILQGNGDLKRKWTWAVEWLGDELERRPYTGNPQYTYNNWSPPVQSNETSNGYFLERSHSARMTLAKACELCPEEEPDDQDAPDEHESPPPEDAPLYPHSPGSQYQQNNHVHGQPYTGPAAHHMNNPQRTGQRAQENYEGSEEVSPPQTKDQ
UniProt P51784, sequence (P51784 whole entry): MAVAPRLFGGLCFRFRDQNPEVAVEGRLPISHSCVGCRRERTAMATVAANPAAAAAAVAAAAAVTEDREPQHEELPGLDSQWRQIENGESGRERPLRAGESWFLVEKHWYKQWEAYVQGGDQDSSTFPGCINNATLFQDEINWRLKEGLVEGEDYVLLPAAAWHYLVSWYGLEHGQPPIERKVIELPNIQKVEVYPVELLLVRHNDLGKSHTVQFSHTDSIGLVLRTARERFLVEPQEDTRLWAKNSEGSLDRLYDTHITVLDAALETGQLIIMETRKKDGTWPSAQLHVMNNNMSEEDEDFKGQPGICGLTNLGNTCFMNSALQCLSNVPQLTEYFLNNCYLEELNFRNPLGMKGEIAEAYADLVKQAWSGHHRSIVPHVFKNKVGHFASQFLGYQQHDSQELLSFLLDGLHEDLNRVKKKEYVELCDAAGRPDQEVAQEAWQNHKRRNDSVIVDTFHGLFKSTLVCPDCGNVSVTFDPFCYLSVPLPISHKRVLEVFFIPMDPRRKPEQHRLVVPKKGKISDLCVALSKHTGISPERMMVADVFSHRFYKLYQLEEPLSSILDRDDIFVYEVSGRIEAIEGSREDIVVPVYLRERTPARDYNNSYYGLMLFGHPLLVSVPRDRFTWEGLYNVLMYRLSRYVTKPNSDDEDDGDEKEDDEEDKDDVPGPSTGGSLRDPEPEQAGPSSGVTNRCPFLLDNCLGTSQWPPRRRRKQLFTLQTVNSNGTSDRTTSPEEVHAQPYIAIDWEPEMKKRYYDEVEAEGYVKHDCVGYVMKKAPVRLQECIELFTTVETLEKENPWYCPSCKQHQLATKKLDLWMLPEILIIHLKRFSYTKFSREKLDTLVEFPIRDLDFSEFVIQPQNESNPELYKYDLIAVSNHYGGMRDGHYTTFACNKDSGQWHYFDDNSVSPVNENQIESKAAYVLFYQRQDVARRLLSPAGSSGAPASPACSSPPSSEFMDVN
UniProt O00487, sequence (O00487 whole entry): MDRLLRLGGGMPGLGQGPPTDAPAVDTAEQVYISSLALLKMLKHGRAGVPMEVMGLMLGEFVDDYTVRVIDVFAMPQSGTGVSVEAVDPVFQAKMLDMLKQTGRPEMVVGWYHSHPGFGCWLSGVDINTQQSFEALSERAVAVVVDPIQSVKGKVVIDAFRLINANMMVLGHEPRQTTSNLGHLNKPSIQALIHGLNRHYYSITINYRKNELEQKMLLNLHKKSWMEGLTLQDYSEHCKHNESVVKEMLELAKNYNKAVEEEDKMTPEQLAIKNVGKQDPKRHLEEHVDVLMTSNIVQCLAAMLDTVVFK

Cc1cccc(NC(=O)[C@@H]2CCCN2C(=O)CCl)n1
inactive: USP9X -0.337 | UniProt O00487 -0.177 | UniProt O00507 -0.299 | UniProt P51784 -0.00908 | UniProt Q5T2D3 -0.366 | UniProt Q8TE49 -0.721 | UniProt Q9P2H5 -0.312 | UniProt Q9UGI0 -0.3 | YOD1 -0.432
